This passage reports growth results from PubChem BioAssay (NCI).

SMILES strings stand for the structures. About 83,000 compounds went through this panel and 20% of them were active in at least one assay; those are over-represented in the sample as a whole.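 Results are percent growth after 48 hours of single-concentration exposure. 100 means growth as in untreated cells, lower positive values show inhibition; negative values down to -100 show cell death.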 Calls of active or inactive are those of the source. How the source made its calls: active means growth percent below 10; inactive means the rest.

The assay concerns MDA-MB-468 breast. The experiment in a line: NCI-60 one-dose screen, 48 h (100 = growth as untreated, 0 = no growth, -100 = all killed). The following applies: 10 µM unless noted.
`O=C1c2ccccc2C(=O)C(Cl)C1Cl` (centres undefined): the growth is -89.9% (active).
Consider `[Cl][Hg][c]1ccc(Cl)s1`, for which the growth is -61% (active).
The same measure for `CCC(C)[C@H]1C(=O)O[C@H](C(C)C)C(=O)N(C)[C@@H](C(C)C)C(=O)O[C@H](C(C)C)C(=O)N(C)[C@@H](C(C)C)C(=O)O[C@H](C(C)C)C(=O)N1C` (some centres undefined): -0.302% (active); for `CCCc1cc(O)c2c3c(c(=O)oc2c1)CN(C)CC3`: -3.7% (active).
